Assay results reported in PubChem BioAssay AID504332 (National Center for Advancing Translational Sciences (NCATS), 2011).
The campaign covered roughly 350,000 compounds. About 31,000 (8.9%) were called active. Inconclusive results (about 15%) are left out. The sample as a whole holds a higher share of actives than the screen did. A number with no mark means an inactive call. Calls follow the shape of the dose curve; as a rule, active = well fitted inhibition curve with a large enough effect; inconclusive = small, poorly fitted or top-dose-only effect; inactive = no such curve, though single readings can be large or run the other way.

biological target: Histone-lysine N-methyltransferase EHMT2 (Homo sapiens) (UniProt Q96KQ7); assay: qHTS Assay for Inhibitors of Histone Lysine Methyltransferase G9a; details: G9a H3K9 monomethylation, AlphaScreen, 2 h; series mostly up to 59 µM; activity, negative = inhibition: at the top concentration; also: nearly all actives have a fitted effect of over 75% in size
Sequence (Q96KQ7 913-1193 limits assumed): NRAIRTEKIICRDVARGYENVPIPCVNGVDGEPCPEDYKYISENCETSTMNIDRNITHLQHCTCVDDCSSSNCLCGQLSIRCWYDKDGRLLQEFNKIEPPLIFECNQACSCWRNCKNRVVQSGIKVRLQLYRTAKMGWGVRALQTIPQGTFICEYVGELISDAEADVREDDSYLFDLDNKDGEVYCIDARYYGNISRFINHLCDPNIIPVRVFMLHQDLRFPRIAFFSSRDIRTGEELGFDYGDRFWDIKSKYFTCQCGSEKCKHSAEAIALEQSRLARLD
How it was run: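 AlphaScreen read-out: biotin-H3K9 peptide (500 nM) methylation by 20 nM enzyme with 20 uM SAM, 2 h at room temperature after 15 min compound preincubation; anti-monomethyl H3K9 antibody plus donor/acceptor beads, 10 min dark.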
% is scaled to controls: 0 for no effect and ±100 for the full control effect; potency is read from the fitted curve at half-maximal effect.

SMILES | activity, negative = inhibition | Potency
COCCn1c(CCC(=O)Nc2cc(C)ccc2C)nc2cccnc21 | 22.5% | –
COc1ccc(NC(=O)c2ccco2)cc1NC(=O)COc1ccc(C)c(C)c1 | -5.49% | –
COc1ccc(NC(=O)CCCN2C(=O)CCn3nc(-c4cn(C)c5ccccc45)cc32)cc1OC | -18.7% | –
CC1(C)O[C@@H]2CC3C4C[C@H](F)C5=CC(=O)C=CC5(C)C4C(O)CC3(C)[C@]2(C(=O)CO)O1 (stereo partly specified) | -17.2% | –
COc1cccc(NC(=O)CN(C)C(=O)Cc2ccc(Cl)cc2Cl)c1 | 1.78% [at 102 µM] | –
C#CCOc1ccc(C2CC(=O)Nc3c2c(C)nn3-c2nc(C)cc(C)n2)cc1 (stereo unspecified) | 0.767% | –
FC(F)(F)c1nnc2sc(-c3ccco3)nn12 | -3.47% | –
Cc1cccc(NC(=O)c2sc3nc(N4CCOCC4)c4c(c3c2N)CCCC4)c1 | 6.18% [at 0.501 µM] | –
Cc1ccc(C(=O)NC(=S)Nc2ccc(N3CCOCC3)cc2)cc1 | – | 7.94 µM (active)
O=C(NC1CCN(Cc2ccccc2)CC1)c1c(F)cccc1F | 17.9% | –
Cc1ccc(C(=O)Nc2nnc(-c3cccs3)s2)cc1C | -1.27% [at 12.7 µM] | –
Cc1cc(C)c(OCCN2CC(C)OC(C)C2)c(Br)c1 (stereo unspecified) | – | 8.91 µM (active)
CCOc1ccccc1-c1nc(CN2CCC(C(=O)N3CCOCC3)CC2)c(C)o1 | – | 89.1 µM (active)
Cn1c(=O)n(C)c2cc(/C=N/NC(=O)c3cccc(Br)c3)ccc21 | 20.1% | –
C/C(=N/Nc1ccc(Cl)cc1)c1cnnc(-c2ccccc2)n1 | – | 39.8 µM (active)
COc1ccc(OCC(=O)Nc2nnc(-c3ccco3)s2)cc1 | – | 50.1 µM (active)
CCCCn1c(=S)[nH]c2ccccc2c1=O | 25.5% | –
Cc1cc(C)n2nc(C(=O)OC(C)C(=O)c3cc(C)c(C)cc3C)nc2n1 (stereo unspecified) | 20.5% [at 0.501 µM] | –
COc1ccc(OCC(=O)N2CCOCC2)cc1 | 6.34% [at 12.7 µM] | –
O=C(COC(=O)CNC(=O)C1CCCCC1)NCc1ccccc1 | 3.72% [at 12.7 µM] | –
O=C(NCc1ccc(Cl)cc1)C(=O)NCC1CCCN1S(=O)(=O)c1cccs1 (stereo unspecified) | 1.44% [at 102 µM] | –

SMILES | activity, negative = inhibition | Potency
COc1cc2nc(SCC(=O)Nc3ccccc3F)n3nc(-c4ccccc4)nc3c2cc1OC | -29.1% | –
Cc1nc2ccc(NC(=O)C3CCCCC3)cc2s1 | 8.28% [at 12.7 µM] | –
CCCCNC(=O)c1cc(-c2ccc(Cl)c(Cl)c2)on1 | 8.77% | –
COC(=O)c1ccc(NC(=S)Nc2cccc(C)n2)cc1 | -9.29% [at 12.7 µM] | –
COc1ccc(S(=O)(=O)NCCCCOc2ccc(Cl)cc2)cc1 | 21.3% [at 2.33 µM] | –
CC(C)n1ncc2c(C(=O)Nc3ccc(CC#N)cc3)cc(C3CC3)nc21 | 10% [at 2.33 µM] | –
COc1ccccc1C(=O)Nc1c(C(=O)Nc2ccc(C)cc2)oc2ccccc12 | -5.27% | –
COc1ccc(/C=C(\NC(=O)c2ccccc2)C(=O)NCCN2CCOCC2)cc1OC | 11.3% [at 102 µM] | –
Cc1cc(C)c(NC(=O)CS(=O)CC(=O)Nc2cccnc2)c(C)c1 (stereo unspecified) | -1.56% [at 102 µM] | –
Cc1ccc2nc(S(=O)(=O)O)[nH]c2c1 | – | 89.1 µM (active)
CCOCCCNC(=O)c1ccc2nc(CCc3ccccc3)oc2c1 | -2.67% | –
O=[N+]([O-])c1ccc(N2CCSCC2)cc1O | -49.1% [at 102 µM] | –
CC(=O)C[C@@H](O)CC(=O)[C@H]1OC(=O)CCCCCCc2ccccc21 | 7.19% [at 0.501 µM] | –
O=C(CC1C(=O)N(c2ccccc2)C(=O)N1CCc1cccs1)Nc1ccc(F)cc1 (stereo unspecified) | 5.32% | –
CCSc1ccccc1C(=O)Nc1ccc2c(c1)OCO2 | – | 3.98 µM (active)
CC(C)OC(=O)CN1C(=O)c2ccccc2C1=O | -1.86% [at 12.7 µM] | –
CCc1ccc(N(CC)C(=O)CCn2cnc3onc(-c4ccc(F)cc4)c3c2=O)cc1 | -23.9% | –
COc1ccc(-c2nnc3ccc(SCc4ccccc4)nn23)cc1 | – | 70.8 µM (active)
Cc1ccc(NC(=O)C(C)OC(=O)Cc2c[nH]c3ccccc23)cc1S(=O)(=O)N1CCOCC1 (stereo unspecified) | – | 35.5 µM (active)
FC(F)(F)C1CCCN(c2nsc3ccccc23)C1 (stereo unspecified) | – | 1.12 µM (active)
O=S(=O)(NC1CCN(S(=O)(=O)c2ccc3c(c2)OCCO3)CC1)c1c(F)cccc1F | 3.66% [at 12.7 µM] | –

SMILES | activity, negative = inhibition | Potency
COc1ccc(-c2noc(C(C)NS(=O)(=O)c3ccc(NC(C)=O)cc3)n2)cc1 (stereo unspecified) | 22.5% [at 102 µM] | –
Cc1ccc(C(=O)Nc2nc(-c3ccccc3)ns2)cc1 | -3.13% | –
COC(=O)C1=C(C)Nc2ncnn2C1c1ccco1 (stereo unspecified) | 3.2% [at 12.7 µM] | –
COc1cc(NC(=O)CSC(=S)N2CCCC2)c(OC)cc1Cl | 13.5% [at 2.33 µM] | –
CCOC(=O)c1[nH]c2ccc(OC)cc2c1NC(=O)CCN1CCN(Cc2ccccc2)CC1 | -13.9% [at 2.33 µM] | –
COc1ccc(CNC(=O)C(Cc2ccccc2)n2cccc2)cc1 (stereo unspecified) | -36.8% [at 102 µM] | –
Cc1sc2nc(CSCC(=O)NC3CCCCC3)[nH]c(=O)c2c1C | -8.21% [at 0.501 µM] | –
CCOc1ccc(NC(=O)CCc2c(C)nn(-c3ccc(N4CCCC4)nn3)c2C)cc1 | 4.29% | –
C/C=C(/C)C(=O)OC1Cc2c(ccc3ccc(=O)oc23)OC1(C)C (stereo unspecified) | 25.6% [at 12.7 µM] | –
Cc1ccc(S(=O)(=O)NCc2nc3nc(C)cc(C)n3n2)cc1 | -4.11% | –
Cc1ccccc1C(=O)Nc1cc(C)c(O)c(-c2nc3ccccc3o2)c1 | 0.528% | –
CCC(C)CCN1CCN=C1N(C)C (stereo unspecified) | 2.04% [at 2.33 µM] | –
Cc1nn(-c2ccc(N3CCCCC3)nn2)c(C)c1CCC(=O)NCc1ccc(F)cc1 | 0.738% | –
COc1ccc(C2=NOC(Cn3nc(C(=O)NCc4ccc5c(c4)OCO5)cc3-c3ccccc3)C2)cc1 (stereo unspecified) | 1.74% [at 2.33 µM] | –
O=S(=O)(c1ccc(SCc2ccc(Br)cc2)nc1)N1CCOCC1 | -2.71% [at 12.7 µM] | –
CNc1ccc(-c2nc(-c3ccccc3C)no2)cc1[N+](=O)[O-] | -37.9% | –
O=C(Cc1ccccc1)NNS(=O)(=O)c1ccc([N+](=O)[O-])cc1 | -66.7% | –
CCOc1ccccc1NC(=O)c1ccc2c(c1)CCN2S(=O)(=O)c1ccc(C)cc1 | 4.28% | –
O=C(NNS(=O)(=O)c1ccc(F)cc1)c1cnccn1 | – | 10 µM (active)
